Reference: PubChem BioAssay AID1159580 (chemical genetic matrix, 2015)
The campaign covered roughly 5,500 compounds. About 2,000 (36%) were called active. Not shown: some 18% with an inconclusive outcome. Cut-off read from the data, not from the text of the source: active = normalized growth mostly below about 0.91 (no sharp cut-off); inconclusive = no clear call, values can overlap the other calls; inactive = mostly above about 0.92. This is one part of the list.

Assay: chemical genetic growth profiling, strain panel (AID 1159580);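 note: tested at 20 µM; growth read once vehicle control cultures reached saturation at 30 °C; 1 = growth at the plate median or of vehicle wells; lower values mean less growth of the strain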
Conditions: growth OD

Measured: normalized growth

NC(=O)c1ccccc1O
inactive: S. cerevisiae deletion strains, locus YJR066W, strain TOR1, hits give low values 0.999 | S. cerevisiae deletion strains, locus YKL009W, strain mrt4, hits give low values 1.01 | S. cerevisiae deletion strains, locus YKL068W, hits give low values 0.995 | S. cerevisiae deletion strains, locus YKL085W, strain MDH1 (second series), hits give low values 1 | S. cerevisiae deletion strains, locus YKL085W, strain MDH1, hits give low values 1 | S. cerevisiae deletion strains, locus YKL160W, strain elf1, hits give low values 0.985 | S. cerevisiae deletion strains, locus YKL190W, strain CNB1, hits give low values 0.998 | S. cerevisiae deletion strains, locus YKR001C, strain vps1, hits give low values 1 | S. cerevisiae deletion strains, locus YKR026C, strain gcn3, hits give low values 0.971 | S. cerevisiae deletion strains, locus YKR091W, strain srl3, hits give low values 0.971 | S. cerevisiae deletion strains, locus YLL001W, strain dnm1, hits give low values 0.909 | S. cerevisiae deletion strains, locus YLL026W, hits give low values 0.993 | S. cerevisiae deletion strains, locus YLL041C, strain sdh2, hits give low values 0.969 | S. cerevisiae deletion strains, locus YLR027C, strain aat2, hits give low values 0.981 | S. cerevisiae deletion strains, locus YLR039C, strain RIC1, hits give low values 1 | S. cerevisiae deletion strains, locus YLR058C, strain SHM2, hits give low values 1.01 | S. cerevisiae deletion strains, locus YLR102C, strain apc9, hits give low values 1.01 | S. cerevisiae deletion strains, locus YLR113W, strain HOG1, hits give low values 0.999 | S. cerevisiae deletion strains, locus YLR221C, strain rsa3, hits give low values 1.03 | S. cerevisiae deletion strains, locus YLR258W, strain gsy2, hits give low values 0.988 | S. cerevisiae deletion strains, locus YLR262C, strain YPT6 (second series), hits give low values 0.947 | S. cerevisiae deletion strains, locus YLR262C, strain YPT6, hits give low values 0.986 | S. cerevisiae deletion strains, locus YLR268W, strain sec22, hits give low values 1.04 | S. cerevisiae deletion strains, locus YLR320W, strain mms22, hits give low values 0.996 | S. cerevisiae deletion strains, locus YLR330W, strain CHS5, hits give low values 1.01 | S. cerevisiae deletion strains, locus YLR342W, strain FKS1 (second series), hits give low values 1.02 | S. cerevisiae deletion strains, locus YLR342W, strain FKS1, hits give low values 0.978 | S. cerevisiae deletion strains, locus YLR357W, strain rsc2, hits give low values 0.952 | S. cerevisiae deletion strains, locus YLR370C, strain arc18, hits give low values 0.964 | S. cerevisiae deletion strains, locus YLR371W, strain rom2, hits give low values 1.01 | S. cerevisiae deletion strains, locus YLR384C, strain iki3, hits give low values 0.963 | S. cerevisiae deletion strains, locus YLR418C, strain cdc73, hits give low values 1.02 | S. cerevisiae deletion strains, locus YML016C, strain PPZ1, hits give low values 1 | S. cerevisiae deletion strains, locus YML032C, strain rad52, hits give low values 1.01 | S. cerevisiae deletion strains, locus YML120C, strain ndi1, hits give low values 0.954 | S. cerevisiae deletion strains, locus YML124C, strain tub3, hits give low values 1.01 | S. cerevisiae deletion strains, locus YMR058W, strain fet3, hits give low values 0.987 | S. cerevisiae deletion strains, locus YMR078C, strain ctf18, hits give low values 1 | S. cerevisiae deletion strains, locus YMR125W, strain sto1, hits give low values 0.962 | S. cerevisiae deletion strains, locus YMR129W, hits give low values 0.974 | S. cerevisiae deletion strains, locus YMR205C, strain PFK2, hits give low values 0.978 | S. cerevisiae deletion strains, locus YMR223W, strain ubp8, hits give low values 0.988 | S. cerevisiae deletion strains, locus YMR231W, strain pep5, hits give low values 0.965 | S. cerevisiae deletion strains, locus YMR307W, strain GAS1, hits give low values 1.03 | S. cerevisiae deletion strains, locus YNL067W, strain RPL9B, hits give low values 0.99 | S. cerevisiae deletion strains, locus YNL071W, strain lat1, hits give low values 0.974 | S. cerevisiae deletion strains, locus YNL183C, strain NPR1, hits give low values 0.985 | S. cerevisiae deletion strains, locus YNL209W, strain ssb2, hits give low values 0.98 | S. cerevisiae deletion strains, locus YNL233W, strain BNI4, hits give low values 1 | S. cerevisiae deletion strains, locus YNL248C, strain rpa49, hits give low values 0.982 | S. cerevisiae deletion strains, locus YNL250W, strain rad50, hits give low values 1 | S. cerevisiae deletion strains, locus YNL271C, strain bni1, hits give low values 1.02 | S. cerevisiae deletion strains, locus YNL298W, strain CLA4, hits give low values 1.02 | S. cerevisiae deletion strains, locus YNL307C, strain MCK1, hits give low values 1.02 | S. cerevisiae deletion strains, locus YNL322C, strain KRE1 (second series), hits give low values 0.954 | S. cerevisiae deletion strains, locus YNL322C, strain KRE1, hits give low values 0.998 | S. cerevisiae deletion strains, locus YNR049C, strain mso1, hits give low values 0.974 | S. cerevisiae deletion strains, locus YNR052C, strain pop2, hits give low values 1.01 | S. cerevisiae deletion strains, locus YOL006C, strain TOP1, hits give low values 0.998 | S. cerevisiae deletion strains, locus YOL012C, strain htz1 1.16 | S. cerevisiae deletion strains, locus YOL147C, strain pex11, hits give low values 1.01 | S. cerevisiae deletion strains, locus YOR001W, strain rrp6, hits give low values 0.957 | S. cerevisiae deletion strains, locus YOR061W, strain CKA2, hits give low values 1 | S. cerevisiae deletion strains, locus YOR069W, strain VPS5, hits give low values 1 | S. cerevisiae deletion strains, locus YOR070C, strain gyp1, hits give low values 1 | S. cerevisiae deletion strains, locus YOR080W, strain dia2, hits give low values 0.981 | S. cerevisiae deletion strains, locus YOR083W, strain WHI5, hits give low values 0.957 | S. cerevisiae deletion strains, locus YOR106W, strain vam3, hits give low values 0.94 | S. cerevisiae deletion strains, locus YOR136W, strain idh2, hits give low values 0.989 | S. cerevisiae deletion strains, locus YOR144C, strain elg1, hits give low values 1 | S. cerevisiae deletion strains, locus YOR184W, strain ser1, hits give low values 0.895 | S. cerevisiae deletion strains, locus YOR231W, strain MKK1, hits give low values 1.03 | S. cerevisiae deletion strains, locus YOR265W, strain rbl2, hits give low values 0.98 | S. cerevisiae deletion strains, locus YOR270C, strain vph1, hits give low values 0.963 | S. cerevisiae deletion strains, locus YOR290C, strain snf2, hits give low values 0.999 | S. cerevisiae deletion strains, locus YOR316C, strain cot1, hits give low values 1 | S. cerevisiae deletion strains, locus YPL051W, strain arl3, hits give low values 1.01 | S. cerevisiae deletion strains, locus YPL078C, strain atp4, hits give low values 0.94 | S. cerevisiae deletion strains, locus YPL106C, strain sse1, hits give low values 0.936 | S. cerevisiae deletion strains, locus YPL240C, strain hsp82, hits give low values 0.977 | S. cerevisiae deletion strains, locus YPL241C, strain CIN2, hits give low values 1.01 | S. cerevisiae deletion strains, locus YPL256C, strain CLN2, hits give low values 1.05 | S. cerevisiae deletion strains, locus YPR119W, strain clb2, hits give low values 0.999 | S. cerevisiae deletion strains, locus YPR141C, strain kar3, hits give low values 1.01 | S. cerevisiae deletion strains, locus YPR163C, strain tif3, hits give low values 1.01 | S. cerevisiae deletion strains, locus YPR167C, strain met16, hits give low values 1.01 | S. cerevisiae deletion strains, strain wtn01, hits give low values 1.03 | S. cerevisiae strains, strain wild type, hits give low values 1.01
